Bioassay records as filed in PubChem BioAssay.
Rows were chosen to be rich in hits. Some 1.6% of all compounds tested hit in one or more screens of this group.
KCNQ2 inh: blocks the rat KCNQ2 potassium channel; CHO-K1 KCNQ2, FluxOR thallium flux, 20 min; active compounds read low; B-score at 10 µM; 310,000 compounds, 1.1% hits; AID 2156;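 active = fluorescence ratio B-score at most minus 3 library SDs, with starting brightness B-score within 2 library SDs, cut at about -5.5 in these data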
Target sequence (O88943 whole entry, looked up): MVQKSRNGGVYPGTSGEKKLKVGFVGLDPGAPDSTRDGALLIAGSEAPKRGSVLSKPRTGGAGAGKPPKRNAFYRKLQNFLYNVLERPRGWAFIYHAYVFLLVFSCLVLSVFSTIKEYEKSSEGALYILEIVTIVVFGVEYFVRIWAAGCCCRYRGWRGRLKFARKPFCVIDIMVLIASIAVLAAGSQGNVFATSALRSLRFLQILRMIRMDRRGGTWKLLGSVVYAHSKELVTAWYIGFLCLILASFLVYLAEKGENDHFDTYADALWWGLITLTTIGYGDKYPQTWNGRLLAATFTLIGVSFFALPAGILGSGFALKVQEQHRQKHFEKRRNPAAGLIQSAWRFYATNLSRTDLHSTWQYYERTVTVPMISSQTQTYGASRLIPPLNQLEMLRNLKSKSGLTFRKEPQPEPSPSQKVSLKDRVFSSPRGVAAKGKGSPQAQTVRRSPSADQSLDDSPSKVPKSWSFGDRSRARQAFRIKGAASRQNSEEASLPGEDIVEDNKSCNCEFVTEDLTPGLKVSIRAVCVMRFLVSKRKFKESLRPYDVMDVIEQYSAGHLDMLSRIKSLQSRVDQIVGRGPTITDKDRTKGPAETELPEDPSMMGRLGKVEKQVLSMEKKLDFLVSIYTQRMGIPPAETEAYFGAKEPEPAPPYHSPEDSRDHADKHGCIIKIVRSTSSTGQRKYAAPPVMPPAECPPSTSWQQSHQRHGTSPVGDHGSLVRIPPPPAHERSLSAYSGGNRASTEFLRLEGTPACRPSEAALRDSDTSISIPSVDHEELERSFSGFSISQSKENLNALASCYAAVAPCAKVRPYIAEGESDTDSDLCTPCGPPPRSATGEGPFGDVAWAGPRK
KCNQ2 pot: KCNQ2 (rat) channel potentiation; AID 2239; O88943; CHO-K1 KCNQ2, FluxOR thallium flux fluorescence; active compounds read high; 310,000 compounds, 0.54% hits; B-score at 10 µM;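 active = fluorescence ratio B-score at least 3 SD of library B-scores, with initial fluorescence B-score within 3 of them, cut at about 5.3 in these data; same plate scores as AID 2156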;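 note: B-score of peak minus minimum over baseline fluorescence ratio after K+ and Tl+ stimulus; positive B-score means potentiation of KCNQ2 with more thallium influx and brighter signal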
The depositor's hits bear a star; i = inactive; . = not tested or not shown.

SMILES | KCNQ2 inh | KCNQ2 pot
COc1ccccc1C(=O)NC(CCSC)C(=O)N1CCC(Cc2ccccc2)CC1 (stereo not given) | -7.2* | -7.2
Cc1cccc(C)c1NC(=O)/C(=C/c1ccco1)c1ccccc1 | i | .
O=C(O)CCC(=O)Nc1ccc(C(=O)OCC(=O)c2ccc(Cl)cc2Cl)cc1 | i | 1.3
CCCn1c(SCc2ccon2)nc2ccccc2c1=O | i | 0.07
N#Cc1c(C(F)(F)F)cc(-c2cccc(Cl)c2)[nH]c1=O | i | 4.2
CCN(C(=O)c1ccc(S(=O)(=O)N(C)C)cc1)C(C)C(=O)Nc1ccc(C)cc1 (stereo not given) | i | .
CSCCC(NC(=O)c1ccccc1Cl)C(=O)N1CCN(C(c2ccccc2)c2ccccc2)CC1 (stereo not given) | -7.2* | -7.2
COc1ccc(C(=O)Nn2c(C)nc3ccccc3c2=O)c(OC)c1 | i | .
CCOc1ccc2[nH]c(=O)c(C(c3nnnn3Cc3ccco3)N3CCC(C)CC3)cc2c1 (stereo not given) | i | 0.94
CC[n+]1c(/C=C/c2ccc(OC)c(OC)c2)ccc2ccccc21 | i | .
CC(C)c1cc(=O)[nH]c(N2CCN(Cc3ccc4c(c3)OCO4)CC2)n1 | i | 0.84
O=C(NC(=S)N1CCc2ccccc21)C1CCC1 | i | 0.25
O=C(NNC(=O)c1cc(-c2ccccc2)nc2ccccc12)Nc1cccc(Cl)c1 | -6.3* | -6.3
COc1ccc(NS(=O)(=O)c2cc(NC(=O)/C=C/c3ccccc3OC)ccc2N2CCCCC2)cc1 | i | .
CCC(C)Sc1ccc([C@@H]2[C@@H]3C(=O)N(C)C(=O)[C@@H]3[C@]3(C(=O)OC)CCCCN23)cc1 (stereo not given in full) | i | 1.1
O=C(CSc1nnc(COc2cccc3ccccc23)o1)N1c2ccccc2CCc2ccccc21 | -8.4* | -8.4
Cc1ccc(C(=O)Nc2cccc(C(=O)NC3CCCC3)c2)cc1 | i | 0.27
C/C(=N\NC(=O)c1nnn(-c2nonc2N)c1CN1CCC(C)CC1)c1cccc(Br)c1 | -5.7* | -5.7
NC(N)=N/N=C/c1ccc(OCc2ccccc2)c(OCc2ccccc2)c1 | i | .
CCCCS(=O)(=O)/C=C\C=C/S(=O)(=O)CCCC | i | 6.7*
Cc1ccc(-c2csc(NC(=S)NC(=O)c3ccco3)n2)cc1 | i | 11*
Cc1cccc(C)c1OCc1cc(C(=O)N2CCC(C3CCCCC3)C2)no1 (stereo not given) | i | .
Cc1cc(-n2c(SCCC#N)nnc2-c2cccnc2)ccc1Cl | i | 0.1
O=C(Nc1cccnc1)C(Cc1ccccc1)n1cccc1 (stereo not given) | i | 0.5
CCCCc1nnc(NC(=O)COc2ccc3c(C)cc(=O)oc3c2)s1 | i | 0.43
SMILES | KCNQ2 inh | KCNQ2 pot
Fc1cccc(-c2cc3nc4c(c(N5CCC6(CC5)OCCO6)n3n2)CCCC4)c1 | -6.6* | -6.6
CCC(C)c1ccc(NC(=O)COc2c(F)c(F)c(C(F)(F)F)c(F)c2F)cc1 (stereo not given) | i | 6.1*
CCC(Sc1nc2ncccc2[nH]1)C(=O)N1CCOCC1 (stereo not given) | i | 1.6
Cc1sc2ncnc(N3CCC(C(=O)N(CC(C)C)c4nc5ccccc5s4)CC3)c2c1C | -6.2* | -6.2
CC(NC(=O)/C(C#N)=C/c1ccco1)c1ccccc1 (stereo not given) | i | .
CCc1c(C)nc2cc(-c3cc(OC)cc(OC)c3)nn2c1N1CCCC1 | i | 0.09
O=[N+]([O-])c1ccc(NC(=S)NCc2ccncc2)cc1 | i | 1.6
COc1cccc(C(=O)N2CCn3c2nc2ccccc23)c1 | -8.7* | -8.7
O=C(CSc1ncnc2c1oc1ccccc12)c1cccs1 | i | 0.98
COc1ccc(Sc2ccccc2CN(C)C)cc1OC | i | 0.47
COC(=O)CSc1n[nH]c(-c2ccncc2)n1 | i | 0.64
COc1ccc(OC)c(C(=O)NC(CC(N)=O)c2ccc(NCC3CC3)c([N+](=O)[O-])c2)c1 (stereo not given) | i | .
O=C(NC1CCCCCC1)c1ccc(CN2CCOCC2)cc1 | i | 0.87
CC1CCc2nc(/C(C#N)=C/c3ccncc3)sc2C1 (stereo not given) | i | .
CCC(OC(=O)c1nsc(Cl)c1Cl)C(=O)NC(C)(C)C (stereo not given) | i | 0.7
COC(=O)c1cccc(COC(=O)c2ccc(N(C)C)cc2)c1 | -6.5* | -6.5
Cc1cc(SC#N)cc(C)c1NC(=O)CCl | i | 6.3*
Cc1ccc(C(=O)NCCOC23CC4CC(CC(C4)C2)C3)cc1 | -6* | -6
COc1ccc(S(=O)(=O)N2CCN(Cc3ccc(Cl)cc3)CC2)cc1 | i | .
CN1CCN(S(=O)(=O)c2ccc(Br)s2)CC1 | i | 0.15
Cn1nc(C(F)(F)F)c(/C=N/OC(=O)c2ccccc2)c1Sc1ccc(Cl)cc1 | -5.7* | -5.7
Cc1ccnc(NC(=O)COc2ccc3c(c2)CCC3)c1 | i | .
O=C(c1ccc2c(=O)n(Cc3ccccc3Cl)c(=S)[nH]c2c1)N1CCOCC1 | i | .
Cc1cc(C)n(CCC(=O)N2c3ccccc3CC2C)n1 (stereo not given) | i | .
COc1ccc(N(CC(=O)NCCSCc2ccco2)S(=O)(=O)c2ccccc2)cc1Cl | i | .
SMILES | KCNQ2 inh | KCNQ2 pot
COc1c(CC=C(C)C)cc(C2CC(=O)c3c(O)cc(O)cc3O2)c(CC=C(C)C)c1O (stereo not given) | -5.8* | -5.8
COc1ccccc1NC(=O)N(Cc1ccco1)Cc1cc2ccc(C)c(C)c2[nH]c1=O | i | .
Cc1cccc(C(=O)NC(=S)N2CCc3ccccc3C2)c1 | i | 8.4*
COc1cc(C(=O)NNC(=S)NC(=O)/C=C/c2ccccc2)cc(OC)c1OC | i | .
Brc1ccc(NCc2cccc3ccccc23)nc1 | -6* | -6
C/C(N)=C(/C#N)C(=O)COC(=O)c1ccc(NC(N)=O)cc1 | i | 0.32
CCOC(=O)N1CCN(C/C(Cl)=C/c2ccccc2)CC1 | i | .
COc1ccccc1CNC(=O)CN(C)Cc1ccc(SC)cc1 | i | .
O=C(COc1ccc2ccccc2c1)NNC(=O)Nc1ccccc1F | i | .
Cc1ccccc1CN1CCC(n2nccc2NC(=O)CCCc2ccccc2)CC1 | i | 0.07
CCN(CC(=O)Nc1c(F)cccc1F)C(=O)c1cc(S(=O)(=O)N2CCOCC2)ccc1N1CCCC1 | i | 1.6
O=C(CN1CCN(c2ccc(O)cc2)CC1)NC(=O)NCc1ccco1 | i | .
c1ccc(CC2CCN(C3=Nc4cccc5cccc3c45)CC2)cc1 | -6* | -6
CCN1CCN(CCNC(=O)c2ccc3c(c2)N(Cc2ccc(F)cc2)C(=O)/C(=C/c2ccccc2)S3)CC1 | -6.5* | -6.5
CC(C)(C)C1=NN(C(=O)c2ccccc2)C(O)(C(C)(C)C)C1 (stereo not given) | i | .
COc1ccccc1CNc1cc(CSc2ccc(Cl)cc2)nc(C)n1 | -6.1* | -6.1
CCOC(=O)Cn1nnc2c(sc3nc4c(c(-c5ccc(Cl)cc5)c32)CCC4)c1=O | -6.7* | -6.7
